According to PubChem BioAssay (NCI):
Compounds without any hit were thinned out: in the full panel of roughly 79,000, 15% have a hit. A number with no mark means an inactive call. Activity calls are given as the source filed them. Cut-off read from the data, not from the text of the source: active = growth inhibition above about 70%; inactive = the rest.

Experiments:
[1] = NCI Yeast Anticancer Drug Screen. Data for the rad50 strain (AID 155);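 note: 0% = growth of vehicle-only cultures of the same strain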; conditions: S. cerevisiae rad50 strain growth inhibition, active compounds read high
Summary of the method: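 DNA repair mutant yeast, compound exposure, growth read-out; inhibition is taken relative to vehicle.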

[2] = NCI Yeast Anticancer Drug Screen. Data for the mec2-1 strain (AID 157); conditions: S. cerevisiae mec2-1 strain, active compounds read high
Summary of the method: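 Compounds were applied to mec2-1 yeast cells. Their growth was then compared with that of vehicle-treated cultures to give growth inhibition.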

[3] = NCI Yeast Anticancer Drug Screen. Data for the sgs1 mgt1 strain (AID 161);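 note: 0% = growth of cultures given vehicle only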; conditions: S. cerevisiae sgs1 mgt1 strain, active compounds read high
Summary of the method: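 This yeast growth screen uses a strain with defined DNA-repair lesions; compound-treated growth is compared with vehicle-treated growth.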

[4] = NCI Yeast Anticancer Drug Screen. Data for the cln2 rad14 strain (AID 165);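 note: 0% = growth equal to vehicle treated cultures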; conditions: S. cerevisiae cln2 rad14 strain, active compounds read high
Summary of the method: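 Strain: cln2 rad14 yeast, altered in cell cycle control and DNA damage repair. Read-out: growth inhibition vs vehicle.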

[5] = NCI Yeast Anticancer Drug Screen. Data for the bub3 strain (AID 167); conditions: S. cerevisiae bub3 mutant strain, active compounds read high
Summary of the method: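 In this screen, a yeast mutant lacking normal mitotic checkpoint function is challenged with compound. Relative growth versus vehicle gives the inhibition value.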

[6] = NCI Yeast Anticancer Drug Screen. Data for the mlh1 rad18 strain (AID 175); conditions: S. cerevisiae mlh1 rad18 strain growth inhibition, active compounds read high
Summary of the method: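 A repair-deficient yeast strain is exposed to test compound, and growth is scored relative to vehicle-treated controls.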

[7] = at 5.0 µM (retest, dose inferred, filed as 0.5)
[8] = at 50.0 µM (retest, dose inferred, filed as 5.0)

| Compound | growth inhibition [1, 7] | growth inhibition [1, 8] | growth inhibition ([1]; at 50.0 µM) | growth inhibition [2, 7] | growth inhibition [2, 8] | growth inhibition ([2]; at 50.0 µM) | growth inhibition [3, 7] | growth inhibition [3, 8] | growth inhibition ([3]; at 50.0 µM) | growth inhibition [4, 7] [%] | growth inhibition [4, 8] | growth inhibition ([4]; at 50.0 µM) | growth inhibition [5, 7] | growth inhibition [5, 8] | growth inhibition ([5]; at 50.0 µM) | growth inhibition [6, 7] | growth inhibition [6, 8] | growth inhibition ([6]; at 50.0 µM) |
| --- | --- | --- | --- | --- | --- | --- | --- | --- | --- | --- | --- | --- | --- | --- | --- | --- | --- | --- |
| C=CCCCN1C(=O)C2C3c4ccccc4C(C=O)(c4ccccc43)C2C1=O (stereo not given) | 29% | 25% | 32.1% | 8% | 20% | 30.7% | 0% | 23% | 27.9% | 16 | 12% | 29.6% | 26% | 17% | 4.65% | 27% | 35% | 3.25% |
| COc1cc(C(=O)CBr)c2ccc(Cl)cc2n1 | 73% (active) | 97% (active) | 84.8% (active) | 90% (active) | 98% (active) | 69.2% | 94% (active) | 97% (active) | 94% (active) | 59 | 97% (active) | 95.3% (active) | 87% (active) | 97% (active) | 70.3% (active) | 93% (active) | 97% (active) | 91.4% (active) |
| CCC/C(C)=N/NC(=S)SC | 70% (active) | 95% (active) | 96.8% (active) | 38% | 95% (active) | 90.5% (active) | 27% | 96% (active) | 94.2% (active) | 6 | 84% (active) | 77.5% (active) | 65% | 94% (active) | 96.7% (active) | 72% (active) | 95% (active) | 96.3% (active) |
| S=c1nc(/C=C/c2ccc(Cl)c(Cl)c2)[nH][nH]1 | 29% | 68% | 79.5% (active) | 28% | 51% | 44.8% | 27% | 51% | 65.2% | 31 | 42% | 65% | 33% | 67% | 83.7% (active) | 39% | 71% (active) | 22.6% |
| CC(C)(C)C(=O)CC(Cc1nccc2ccccc12)c1ccco1 (stereo not given) | -3% | 94% (active) | 98.7% (active) | -5% | 96% (active) | 99.2% (active) | -3% | 97% (active) | 98.7% (active) | 2 | 94% (active) | 98% (active) | -1% | 94% (active) | 99.2% (active) | -8% | 97% (active) | 98.9% (active) |
| CCOC(=O)CC1(C)C(=O)CCCC1=O | 3% | -2% | -3.7% | -2% | -2% | 2% | 0% | 0% | 3.65% | 0 | -2% | -27.5% | -5% | -2% | -6.7% | -3% | -156% | -1% |
| COc1ccc(CN2COc3c(cc(Cl)c4cccnc34)C2)cc1 | 6% | 98% (active) | 99.5% (active) | -2% | 91% (active) | 99.6% (active) | 1% | 98% (active) | 99.7% (active) | 4 | 99% (active) | 99.2% (active) | -2% | 99% (active) | 99.4% (active) | 8% | 99% (active) | 99.5% (active) |
| CCCC/C=C1\CCC(CN2CCOCC2)C1=O (stereo not given) | 56% | 100% (active) | 90.5% (active) | 39% | 100% (active) | 92.8% (active) | 43% | 100% (active) | 91.4% (active) | 44 | 98% (active) | 90.8% (active) | 69% | 100% (active) | 91.2% (active) | 61% | 98% (active) | 90.7% (active) |
| COc1ccc(C2C3C(=O)OCCOC(=O)C3C2c2ccc(OC)c(OC)c2)cc1OC (stereo not given) | 1% | 49% | 12.5% | 13% | 51% | 17.2% | 4% | 49% | 14.2% | 21 | 59% | 7.7% | 15% | 62% | 18.9% | 15% | 67% | 37.5% |
| CC1N(O)C(c2ccccc2)C(c2ccccc2)=[N+]1[O-] (stereo not given) | 16% | 25% | -5.7% | 11% | 14% | -26.9% | 16% | 26% | -20.4% | 22 | 17% | 8.8% | 22% | 26% | -20.9% | 13% | 22% | -37.4% |
| COc1cc(/C=N/NC(=S)Nc2ccccc2)ccc1O | -20% | 13% | 20.8% | -10% | 34% | 27.4% | -7% | 82% (active) | 66.7% | -31 | 9% | -23.4% | -11% | 60% | 77.7% (active) | -16% | 49% | 30.1% |
| COC(=O)/C(=C/c1ccc(/C=C(/C(=O)O)c2ccc(OC)cc2)o1)c1ccccc1 | 3% | 99% (active) | 8.35% | 2% | 99% (active) | 10.8% | 0% | 99% (active) | -3.5% | 15 | 99% (active) | 11.6% | 0% | 99% (active) | 1.7% | 3% | 99% (active) | 30.8% |
| CCN(CC)C(=S)n1c(=S)nc(N(CC)CC)sc1=S | 57% | 97% (active) | 89.3% (active) | 42% | 98% (active) | 92.2% (active) | 63% | 99% (active) | 92.5% (active) | 39 | 86% (active) | 88.9% (active) | 54% | 83% (active) | 91.2% (active) | 75% (active) | 98% (active) | 89.8% (active) |
| Cc1ccccc1Nc1nc(-c2ccccc2)nc(N)c1N=O | 9% | 98% (active) | 59.2% | 9% | 98% (active) | 43% | 32% | 98% (active) | 72.8% (active) | 13 | 97% (active) | 28.6% | 4% | 97% (active) | 45% | 9% | 97% (active) | 59% |
| COc1ccc(N=Cc2cc(Br)cc(Br)c2O)cc1.COc1ccc(N=Cc2cc(Br)cc(Br)c2O)cc1.[Co] | 79% (active) | 75% (active) | 74% (active) | 80% (active) | 88% (active) | 79.6% (active) | 90% (active) | 85% (active) | 90.6% (active) | 48 | 66% | 52.7% | 86% (active) | 59% | 62.6% | 97% (active) | 78% (active) | 80.8% (active) |
| Cc1c(O)/c(=C\O)c2nc3c(=O)ccc(C(=O)NCCN(C)C)c3[nH]c2c1=O | 29% | 97% (active) | 57.5% | 14% | 70% (active) | 98.2% (active) | 33% | 97% (active) | 56% | -10 | 94% (active) | 98.2% (active) | 19% | 96% (active) | 98.3% (active) | 34% | 96% (active) | 45.1% |
| COC(=O)c1cccc2c1C(=O)c1ccccc1-2 | -7% | 37% | 22.7% | -37% | -14% | -9.6% | -8% | -11% | -5.9% | -3 | -19% | 71.2% (active) | -23% | -54% | -10.7% | -2% | -6% | 1.55% |
| CN(C)C(=S)/N=c1\ssc(=S)n1-c1ccccc1 | 17% | 100% (active) | -13.9% | 39% | 99% (active) | -8.8% | 50% | 100% (active) | -13.1% | 38 | 99% (active) | -17.1% | 46% | 100% (active) | -2.45% | 23% | 99% (active) | 20.7% |
| [O-][n+]1onc2ncccc21 | 34% | 98% (active) | 99.1% (active) | 38% | 99% (active) | 99.5% (active) | 54% | 99% (active) | 99.2% (active) | 33 | 99% (active) | 99.2% (active) | 66% | 98% (active) | 99.2% (active) | 63% | 99% (active) | 99.3% (active) |
| O=C1N=c2ccc(Br)cc2=C1c1sc(=O)n(Cc2nc3ccccc3[nH]2)c1O | 3% | -8% | 70.5% (active) | -11% | 8% | 54% | -2% | 4% | 79.2% (active) | -6 | 6% | 55.7% | 1% | 13% | 9.4% | 0% | 38% | 88.7% (active) |
